Screens as filed in PubChem BioAssay.
This excerpt belongs to a sample that is enriched for hits.
AmpC no deterg – blocks E. coli AmpC beta-lactamase in detergent-free assay. AmpC nitrocefin hydrolysis, absorbance 480 nm, 0.0001% Triton. Potency, µM (titrated, usually from 57.1 µM), for the others: at the top dose activity change, negative = inhibition, usual class: inhibitors. actives 0.52% (n = 330,000);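 note: potency is the fitted concentration of half-maximal effect; plate controls were no compound for no effect and no enzyme for full effect; nearly all actives have a fitted effect of over 20% in size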
Target sequence (P00811 whole entry, looked up): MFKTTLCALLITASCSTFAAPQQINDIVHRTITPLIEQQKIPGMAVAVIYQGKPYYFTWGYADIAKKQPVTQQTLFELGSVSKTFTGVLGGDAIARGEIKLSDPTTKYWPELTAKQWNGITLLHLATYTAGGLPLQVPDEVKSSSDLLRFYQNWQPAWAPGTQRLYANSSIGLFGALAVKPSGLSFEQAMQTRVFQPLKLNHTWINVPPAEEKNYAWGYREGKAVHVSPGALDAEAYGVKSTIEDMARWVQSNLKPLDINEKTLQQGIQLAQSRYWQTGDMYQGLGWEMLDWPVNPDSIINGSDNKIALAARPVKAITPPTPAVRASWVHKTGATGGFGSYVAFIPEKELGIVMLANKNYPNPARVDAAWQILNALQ
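AmpC (5.3 nM in the dispensed reagent) in 20 mM phosphate pH 7.0 with 0.01% (detergent screen) or 0.0001% Triton X-100 was preincubated with compounds for 15 min at room temperature. Nitrocefin was then added from an 800 uM solution, and hydrolysis was followed at 480 nm.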
Cycloheximide cs – counter-screen hit for Shiga toxin inhibitors, cycloheximide; cell reporter, cycloheximide protein synthesis inhibition counterscreen; max response, %; actives 12% (n = 300,000); in the data active = max response mostly above about 13%, no sharp cut-off; inactive = mostly below about 14%; note: read at 38.3 µM for the half of the compounds with a filed dose; 0% is about no effect
Shiga toxin inh – Shiga toxin inhibition | Vero cells, Shiga toxin protein synthesis inhibition reporter | actives 9.2% (n = 290,000) | inhibition, % at 38.7 µM; in the data active = inhibition mostly above about 28%, no sharp cut-off; inactive = mostly below about 43%; note: 0% is about no effect
AmpC detergent – blocks E. coli AmpC beta-lactamase in detergent assay; AmpC hydrolysis of nitrocefin, absorbance 480 nm, 0.01% Triton; Potency, µM (series often up to 114 µM), inactives show at the top dose activity change, negative = inhibition, actives largely listed as inhibitors; actives 0.041% (n = 370,000);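 note: potency is the fitted concentration of half-maximal effect; 0% = no-compound wells and -100% = no-enzyme wells; nearly all actives have a fitted effect of over 25% in size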
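AmpC (5.3 nM in the dispensed reagent) in 20 mM phosphate pH 7.0 with 0.01% (detergent screen) or 0.0001% Triton X-100 was preincubated with compounds for 15 min at room temperature. Nitrocefin was then added from an 800 uM solution, and hydrolysis was followed at 480 nm.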
NS1 inh – blocks influenza NS1 protein function; Potency, µM (highest dose often 46.1 µM), inactives show at the highest dose activity, positive = more growth; actives 0.4% (n = 270,000); AID 2326; calls by dose curve; note: potency is the fitted concentration of half-maximal effect; actives are rising curves; nearly all actives have a fitted effect of over 50% in size
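Growth recovery, yeast-based: influenza A NS1 expressed in S. cerevisiae causes slow growth, and suppressors are detected by OD600. The parent strain without NS1 is used as positive control.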
Numbers without * were called inactive; ? = inconclusive; . = not tested or not shown. Unless noted, calls come from the whole dose curve; as a rule, active = well fitted curve in the direction sought with a large enough effect; inconclusive = small, poorly fitted or top-dose-only effect, or another doubt; inactive = no such curve, though single readings can be large; an effect the other way counts as inactive or inconclusive.

SMILES	AmpC no deterg	Cycloheximide cs	Shiga toxin inh	AmpC detergent	NS1 inh
O=C(Nc1ccc2c(c1)N(C1CCCC1)C(=O)c1ccccc1S2)c1ccc(F)cc1	.	.	.	-1%	.
O=C(Nc1ccc2c(c1)OCCO2)c1cccc(C(=O)Nc2ccc3c(c2)OCCO3)c1	-22%	34*	37*	0%	10%
COc1cc2ccccc2cc1C(=O)Nc1ccc(C)cn1	-23%	48*	102*	-13%	-12%
COc1ccc(CC(=O)O/N=C(\N)c2ccccc2)cc1OC	29%	38*	42*	-4%	-4%
CCNC(=O)CSc1nnc(CN2CCCCCC2=O)n1-c1ccccn1	-23%	8	2	-8%	.
O=C1c2ccccc2C(=O)N1c1ccc(Cc2ccc(N3C(=O)c4ccccc4C3=O)cc2)cc1	.	.	.	.	-3%
Nc1cc(Cl)ccc1Oc1ccccc1	-20%	-1	-8	5%	7%
Cc1ccc2oc(-c3ccccc3)c(C(=O)O)c(=O)c2c1	-35%	44*	80*	1%	-213%
O=C(Nc1nc2ccccc2[nH]1)c1ccc(Cl)cc1	-26%	8	18	?	-31%
CCN(CC)c1nc2c(S(=O)(=O)c3cccc(Cl)c3)nnn2c2ccsc12	.	.	.	18%	.
O=C(CSc1nnc2c(n1)[nH]c1ccccc12)Nc1ccc2c(c1)OCO2	8.9µM*	17	20	-1%	20%
O=C(CN1CCCCC1)N/N=C/c1ccc(Cl)cc1Cl	-6%	-1	-3	-5%	-8%
Cc1cc(C(=O)Nc2nc3c(s2)CCCC3)cs1	-27%	40*	107*	-12%	1%
CC(C)CCNC(=O)CN(C(=O)CCC(=O)Nc1ccccn1)c1ccc2c(c1)OCO2	-5%	-2	-2	?	-3%
C/C(=N\NC(=O)c1ccc([N+](=O)[O-])c(C)c1)c1ccccc1Cl	-14%	28*	57*	?	-9%
COc1cc(OC)cc(C(=O)NC(=S)Nc2nc(-c3cc4ccccc4o3)cs2)c1	-14%	-1	-7	-9%	-59%
N#C/C(=C\c1cccc(O)c1)C(=O)Nc1ccc2c(c1)OCCO2	-41%	60*	83*	4%	-5%
CCCCOc1ccc(C(=O)Nc2ccncc2)cc1	-21%	26*	94*	-1%	-33%
CN(c1ccccc1C(=O)Nc1cccc(Br)c1)S(=O)(=O)c1ccccc1	-19%	-2	-1	?	-19%
CCC(=NCc1ccccc1)c1c(C(F)(F)F)[nH]n(-c2nc3ccccc3s2)c1=O	-24%	21*	36	-15%	10%
O=C1NC(=O)C(=Cc2ccc(Sc3ccccc3)o2)C(=O)N1	-24%	20*	34	-2%	-14%
COc1ccc(C=NNC(=O)c2cc(C)oc2C)cc1O	-20%	.	.	.	.
CC(CCN1C(Nc2ccccc2)=NC[C@@H]1Cc1ccccc1)c1ccccc1 (stereo partly specified)	-14%	-2	-6	-15%	10%
O=C(CSc1nc2ccccc2o1)Nc1nc2c(s1)CCCC2	.	.	.	.	-4%
Cc1ccc(-n2ncc3c(NNC(=O)c4ccco4)ncnc32)cc1Cl	-12%	57*	84	-8%	5%
SMILES	AmpC no deterg	Cycloheximide cs	Shiga toxin inh	AmpC detergent	NS1 inh
CCC(=O)Nc1ccc(C(=O)Cn2ncc(Cl)c(Cl)c2=O)cc1	-5%	46*	54*	-8%	3%
COc1ccc(NCc2ccc(OC)c(OC)c2)cc1	-8%	15	17	-13%	-3%
O=C(Nc1ccc(F)c(Cl)c1)N1CCC(CN2CCOCC2)CC1	.	.	.	15%	.
Cc1csc(Nc2nc(N)c(C(=O)Nc3cc(Cl)ccc3F)o2)n1	-43%	15	21	0%	5%
CCOC(=O)Cc1cc(=O)n2[nH]c(-c3ccc(Cl)cc3)cc2n1	-29%	10	11	4%	6%
Cc1ccc(NC(=O)c2noc3c2CCCCC3)cc1	-3%	67*	83*	-2%	-33%
CC(=O)c1ccc(OCc2cccc(C(F)(F)F)c2)cc1O	-3%	29*	43*	9%	-2%
Oc1ccc(C=Nc2cccc3ccccc23)c(O)c1	-56%	14*	30	-4%	29%
Cc1ccc2nc3sc(C(=O)N4CCOCC4)c(N)c3cc2c1	-20%	30*	54*	-7%	-9%
CCc1nc2oc3ccccc3c(=O)c2c(=O)n1-c1ccc(C)cc1	-29%	41*	64*	-9%	0%
CCC(C)c1ccc(NC(=S)Nc2ccc(OC)cc2)cc1 (stereo unspecified)	-27%	15	-1	1%	-15%
COc1cccc(NC(=O)c2ccc(CN3CCOCC3)cc2)c1	-7%	22*	33	-9%	0%
CC1C(=O)NN=C1C(=O)N/N=C/c1ccco1 (stereo unspecified)	-13%	53*	48*	-9%	.
O=c1[nH]c(SCc2ccccc2)nc2[nH]ncc12	-9%	13	28*	8%	.
Nc1nc(-c2cccnc2)cc(-c2cc(-c3cccnc3)nc(N)n2)n1	.	.	.	.	-3%
Cc1ccc(NC(=O)CN(C)C(=O)/C=C/c2cccs2)cc1	-17%	9.6*	-3	-18%	2%
O=C(/C=C/c1ccccc1)Nc1nc(-c2cccs2)ns1	.	.	.	20%	.
C=CCCC(=O)N1CCC(n2nccc2NC(=O)CCCc2ccccc2)CC1	28%	13*	20	0%	0%
CC1Cc2c([nH]c3ccccc23)C(=O)N1 (stereo unspecified)	-5%	5	13	?	-7%
O=C(N/N=C/c1ccc([N+](=O)[O-])o1)c1ccc(NS(=O)(=O)c2cccs2)cc1	-43%	-1	-9	-2%	5%
COc1ccc(C(=O)NC(=S)Nc2ccccc2F)cc1	-7%	56*	67*	-14%	22%
Nc1cc(Cl)ccc1C(=O)OCC(=O)N1CCCCCC1	-15%	.	.	.	.
Cc1csc(NC(=O)CS(=O)(=O)Cc2ccccc2)n1	-24%	1	-3	-7%	-1%
CCc1ccn2cc(-c3cc(-c4ccccc4)no3)nc2c1	-10%	37*	23	4%	-45%
Nc1nc(N)nc(-c2ccccc2)n1	-7%	0	-10	-7%	1%
Cc1cc(C)c(NC(=O)CSc2nc3nc(C)cc(C)n3n2)c(C)c1	.	.	.	-5%	.
CC(C)(C)Sc1ccc([N+](=O)[O-])cc1C(=O)Nc1ccncc1	-26%	13	52*	-8%	0%
O=c1c(S(=O)(=O)c2ccccc2)cn(Cc2ccc(F)cc2)c2cc(N3CCCC3)c(F)cc12	.	.	.	6%	.
Cc1nn(CC(=O)N2CCC(C)CC2)c(=O)c2cc3occc3n12	.	.	.	26%	.
COc1cc(C(=O)NCCOc2ccccc2)cc(OC)c1OC	-13%	1	9	2%	-1%
